Measurements as given in PubChem BioAssay (Tox21).
Inconclusive results are not listed. Activity calls are given as the source filed them. The call rests on the fitted dose curve; in most records, active means well fitted cell-killing curve with a large enough effect in the repeat runs; inconclusive means weak or mixed curves; inactive means no such curve, though single readings can be large or run the other way.

Assay: qHTS assay to identify small molecule antagonists of the peroxisome proliferator-activated receptor delta (PPARd) signaling pathway - cell viability counter screen (AID 743213); further: nearly all actives have a fitted effect of over 50% in size
Settings: PPARd-bla HEK293H viability, CellTiter-Glo luminescence, 17 h; series mostly up to 62 µM
Excerpt: U.S. Tox21 Program National Center for Advancing Translational Sciences [NCATS] NIH Chemical Genomics Center [NCGC] U.S. Environmental Protection Agency [EPA] National Institutes of Environmental Health Sciences [NIEHS] National Toxicology Program [NTP] U.S. Food and Drug Administration [FDA] Tox21 Assay Overview: The peroxisome proliferator-activated receptors (PPARs) are lipid-activated transcription factors of the nuclear receptor superfamily with three distinct subtypes namely PPAR alpha, PPAR delta (PPARd) and PPAR gamma. All these subtypes heterodimerizes with Retinoid X receptor (RXR) and have different physiological functions. […] To identify the compounds that inhibit PPAR-delta signaling, GeneBLAzer PPAR delta UAS-bla HEK293H cell line (Invitrogen, Carlsbad, CA, USA) containing a beta-lactamase reporter gene under the control of an Upstream Activator Sequence (UAS) was used to screen the Tox21 compound library. The cytotoxicity of the Tox21 compound library against the PPARd-bla cell line was tested in parallel by measuring the cell viability using CellTiter-Glo assay (Promega, Madison, WI) in the same wells.
Tox21 Assay Protocol Summary: PPARd-bla cells were dispensed at 3000 cells/5uL/well in 1536-well black wall/clear bottom plates using a Multidrop Combi (Thermo Fisher Scientific, Waltham, MA) dispenser. After the assay plates were incubated at 37 C and 5% CO2 for 5 h, 23 nL of compounds dissolved in DMSO, positive controls or DMSO only was transferred to the assay plate by a Pintool station (Kalypsys, San Diego, CA), followed by addition of 1ul L165041 (300 nM, final concentration in the wells). The assay plates were incubated at 37 C for 17 h, and then 1 uL of LiveBLAzerTM B/G FRET substrate was added using a Bioraptr Flying Reagent Dispenser (FRD) workstation (Beckman Coulter, Indianapolis, IN, USA). The assay plates were incubated at room temperature for 2 h and fluorescence intensity was measured by an Envision plate reader (PerkinElmer, Shelton, CT). For cell viability readout that measures cytotoxicity, 3 ul/well of CellTiter-Glo reagent was added into the assay plates using a Bioraptr FRD. After 30 min incubation at room temperature, the luminescence intensity in the plates was measured using a ViewLux plate reader (PerkinElmer).
On the % scale 0 is the no-effect control and ±100 the full control effect.

SMILES | outcome | viability change, negative = cytotoxic
CCCCc1ccc2c(n1)[C@@H](c1ccc(OC)cc1C[C@H](C)C(=O)O)[C@H](C(=O)O)[C@H]2c1ccc2c(c1)OCO2 | inactive | 
Cc1ccnc(NS(=O)(=O)c2ccc(N)cc2)n1 | inactive | 
CCOC(=O)c1ccccc1 | inactive | 
COc1cc(C(=O)NCc2ccc(OCCN(C)C)cc2)cc(OC)c1OC | inactive | 
Cc1ccc(C(=O)Nc2ccc(S(=O)(=O)O)c3cc(S(=O)(=O)O)cc(S(=O)(=O)O)c23)cc1NC(=O)c1cccc(NC(=O)Nc2cccc(C(=O)Nc3cc(C(=O)Nc4ccc(S(=O)(=O)O)c5cc(S(=O)(=O)O)cc(S(=O)(=O)O)c45)ccc3C)c2)c1 | inactive | 
CCN(CC#N)c1cccc(C)c1 | inactive | 
CC1OC1C1CCC2(C)OC2C1 (stereo not given) | inactive | 
[O-][n+]1cccc(CO)c1 | inactive | 
CC/C=C\CCOC(C)OCC (stereo not given) | inactive | 
NCCCC[C@H](N[C@@H](CCc1ccccc1)C(=O)O)C(=O)N1CCC[C@H]1C(=O)O | inactive | 
CO[C@@]1(NC(=O)CSC[C@@H](N)C(=O)O)C(=O)N2C(C(=O)O)=C(CSc3nnnn3C)CS[C@@H]21 | inactive | 
Cc1c(N)c(=O)n(-c2ccccc2)n1C | inactive | 
Clc1cc(Cl)c(Cl)nc1Cl | inactive | 
C=C(C)C(=O)OCCOCCOCCOCCOC(=O)C(=C)C | inactive | 
C=CCOCC(O)CO (stereo not given) | inactive | 
CCN[C@@H]1C[C@H](N)[C@@H](OC2OC(CN)=CCC2N)[C@H](O)[C@H]1O[C@H]1OC[C@](C)(O)[C@H](NC)[C@H]1O (stereo not given in full) |  | 8.69% [at 0.575 µM] (inactive)
N[C@H](C(=O)O)[C@@H](O)c1ccc(O)c(O)c1 | inactive | 
CC1=NN(c2cccc(S(=O)(=O)O)c2)C(=O)C1 | inactive | 
CCC(C(=O)NC(=O)NC(C)=O)c1ccccc1 (stereo not given) | inactive | 
COC(=O)C1=C(C)NC(C)=C(C(=O)OC(C)C)C1c1cccc2nonc12 (stereo not given) | inactive | 

SMILES | outcome | viability change, negative = cytotoxic
CCCCCC(=O)OCCc1ccccc1 | inactive | 
CCO[Si](OCC)(OCC)c1ccccc1 | inactive | 
C=CC(=O)OCCCl | inactive | 
O=C(c1ccccc1)C1(O)CCCCC1 | inactive | 
CCN(Cc1ccccc1)c1ccccc1 | inactive | 
CC(C)CC(C)(N)C#N (stereo not given) | inactive | 
Nc1ccn([C@@H]2O[C@H](CO)[C@@H](O)C2O)c(=O)n1 (stereo not given in full) | inactive | 
C=C(C)C(=O)OCC1CCCO1 (stereo not given) | inactive | 
CC(C)(N)C#N | inactive | 
C[N+]1(CC2COC(c3ccccc3)(c3ccccc3)O2)CCCCC1 (stereo not given) | inactive | 
CCN1CCOCC1 | inactive | 
O=[N+]([O-])c1cncn1CCN1CCOCC1 | inactive | 
CCOCC(C)O (stereo not given) | inactive | 
O=C(O)c1cn(C2CC2)c2cc(N3CCNCC3)c(F)cc2c1=O | inactive | 
NC(=O)N[C@@H](CCC(=O)O)C(=O)O | inactive | 
C[C@@H]1CCC[C@H](C)N1 | inactive | 
CC(=O)c1cnccn1 | inactive | 
CO[C@@]1(NC(=O)C(C(=O)O)c2ccc(O)cc2)C(=O)N2C(C(=O)O)=C(CSc3nnnn3C)CO[C@@H]21 (stereo not given in full) | inactive | 
COc1cc(C)nc(-n2nc(C)cc2OC)n1 | inactive | 
CC1(C)OC[C@@H](COC(=O)CCc2ccc(OC[C@@H](O)CNCCNC(=O)N3CCOCC3)cc2)O1 | inactive | 
